Measurements taken from PubChem BioAssay (NCI).
The panel holds about 79,000 compounds, 15% with a hit somewhere; the sample as a whole holds those more often. Unmarked numbers belong to inactive results. Active and inactive are the calls of the source. Rule as the data show it: active = growth inhibition above about 70%; inactive = the rest.

Experiments:
[1] = NCI Yeast Anticancer Drug Screen. Data for the rad50 strain (AID 155);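 also: 0% = growth of vehicle-only cultures of the same strain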; conditions: S. cerevisiae rad50 strain growth inhibition, hits give high values
How it was run: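 DNA repair mutant yeast, compound exposure, growth read-out; inhibition is taken relative to vehicle.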

[2] = NCI Yeast Anticancer Drug Screen. Data for the mec2-1 strain (AID 157); conditions: S. cerevisiae mec2-1 strain, hits give high values
How it was run: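 Cells of the genetically defined mec2-1 yeast strain are incubated with test compound. Inhibition of growth is calculated against vehicle-treated controls.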

[3] = NCI Yeast Anticancer Drug Screen. Data for the sgs1 mgt1 strain (AID 161);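 also: 0% = growth of cultures given vehicle only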; conditions: S. cerevisiae sgs1 mgt1 strain, hits give high values
How it was run: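 Mutant yeast exposed to compound; growth scored against vehicle-only wells.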

[4] = NCI Yeast Anticancer Drug Screen. Data for the cln2 rad14 strain (AID 165);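 also: 0% = growth equal to vehicle treated cultures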; conditions: S. cerevisiae cln2 rad14 strain, hits give high values
How it was run: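 The screen exposed genetically defined yeast (cln2 rad14) to test compounds and scored growth inhibition relative to vehicle-treated controls.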

[5] = NCI Yeast Anticancer Drug Screen. Data for the bub3 strain (AID 167); conditions: S. cerevisiae bub3 mutant strain, hits give high values
How it was run: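 In this screen, a yeast mutant lacking normal mitotic checkpoint function is challenged with compound. Relative growth versus vehicle gives the inhibition value.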

[6] = NCI Yeast Anticancer Drug Screen. Data for the mlh1 rad18 strain (AID 175); conditions: S. cerevisiae mlh1 rad18 strain growth inhibition, hits give high values
How it was run: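 Compound-treated yeast growth, normalised to vehicle controls. Strain bears defined DNA repair mutations.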

[7] = at 5.0 µM (retest, dose inferred, filed as 0.5)
[8] = at 50.0 µM (retest, dose inferred, filed as 5.0)

Row | SMILES | growth inhibition [1, 7] | growth inhibition [1, 8] | growth inhibition ([1]; at 50.0 µM) | growth inhibition [2, 7] | growth inhibition [2, 8] | growth inhibition ([2]; at 50.0 µM) | growth inhibition [3, 7] | growth inhibition [3, 8] | growth inhibition ([3]; at 50.0 µM) | growth inhibition [4, 7] | growth inhibition [4, 8] | growth inhibition ([4]; at 50.0 µM) | growth inhibition [5, 7] | growth inhibition [5, 8] | growth inhibition ([5]; at 50.0 µM) | growth inhibition [6, 7] | growth inhibition [6, 8] | growth inhibition ([6]; at 50.0 µM)
1 | COc1ccccc1C1c2cc3c(cc2OC2(OC)COC(=O)C12)OCO3 (configuration not stated) | 24% | 58% | 9.85% | 22% | 42% | 0% | 11% | 42% | 1.95% | 20% | 35% | 17% | 32% | 54% | 17.2% | 23% | 69% | 22%
2 | [Cl][Sn]1([Cl])[CH2]CC[CH2][Sn]([Cl])([Cl])[CH2]CC[CH2][Sn]([Cl])([Cl])[CH2]CC[CH2][Sn]([Cl])([Cl])[CH2]CC[CH2]1 | -20% | 57% | 54.3% | -19% | 63% | 83.3% (active) | -3% | 66% | 87.5% (active) | -6% | 47% | 69.6% | -9% | 66% | 70.9% (active) | -2% | 83% (active) | 94% (active)
3 | N#Cc1c(-c2ccc(Cl)cc2)c(-c2ccc(Cl)cc2)nn(CCOC(=O)CN)c1=O | 18% | 94% (active) | 40.5% | 10% | 96% (active) | 57% | -27% | 89% (active) | 45.6% | 6% | 82% (active) | 18.6% | -16% | 86% (active) | 35.1% | 22% | 97% (active) | 87% (active)
4 | Nc1nc(N)c(C(=O)SCc2ccccc2)nc1Cl | 6% | 70% (active) | 66% | 2% | 57% | 58.9% | 3% | 52% | 97.4% (active) | 2% | 70% (active) | 4.95% | -2% | 62% | 7.45% | 5% | 94% (active) | 69.3%
5 | Cc1cc(Nc2ccc(N=Nc3ccc(O)c4ncccc34)cc2)nc(C)n1 | 1% | 31% | 71.1% (active) | -4% | 21% | 52.5% | -2% | 35% | 47.9% | -41% | 6% | 23% | 5% | 4% | 60.9% | 0% | 37% | 75.5% (active)
6 | O=C(Nc1ccccc1)OCCCCl | -7% | -4% | 9.1% | -7% | 1% | -13.3% | -16% | 25% | 30.6% | 25% | -7% | 64.3% | -19% | -19% | 7.3% | -23% | -8% | 12.4%
7 | O=c1[nH]c2cc(Cl)ccc2nc1/C=C(\O)c1ccc(N2CCN(c3ccc(/C(O)=C/c4nc5ccc(Cl)cc5[nH]c4=O)cc3)CC2)cc1 | 10% | 12% | 95.8% (active) | 0% | 19% | 96.3% (active) | -3% | -12% | 94.2% (active) | 17% | -10% | 90.8% (active) | 19% | -15% | 94.5% (active) | -25% | -7% | 94.2% (active)
8 | CC(C)CCC(C)(C)c1cc(O)ccc1O | 35% | 99% (active) | 98.4% (active) | 13% | 99% (active) | 99.5% (active) | 16% | 98% (active) | 75.7% (active) | 14% | 92% (active) | 87.5% (active) | 79% (active) | 98% (active) | 98.8% (active) | 35% | 99% (active) | 97.6% (active)
9 | O=[N+]([O-])c1cc(I)cc(/C=N/NS(=O)(=O)c2ccc(F)cc2)c1O | 16% | 36% | 84.2% (active) | 12% | 31% | 77.7% (active) | 19% | 47% | 89.5% (active) | 0% | 15% | 77.8% (active) | 3% | 17% | 53% | 17% | 45% | 93% (active)
